Results: ChEMBL document CHEMBL1157539, “Thousands of chemical starting points for antimalarial lead identification” (Nature, 2010)

Legend:
Assay type in all cases: functional
Plasmodium falciparum [1] = test: GSK_TCMDC: Inhibition of Plasmodium falciparum 3D7 in whole red blood cells, using parasite LDH activity as an index of growth. Test compounds present at 2uM
Plasmodium falciparum [2] = test: GSK_TCMDC: Inhibition of Plasmodium falciparum Dd2 in whole red blood cells, using parasite LDH activity as an index of growth. Test compounds present at 2uM
HepG2 = test: GSK_TCMDC: Percent inhibition of human HepG2 cell line. Test compounds present at 10uM.

| Compound | Inhibition (Plasmodium falciparum [1]) [%] | Inhibition (Plasmodium falciparum [2]) [%] | Inhibition (HepG2) [%] |
| --- | --- | --- | --- |
| CCCC(CNCc1ccccc1)CNc1cc(=O)c2ccccc2[nH]1 (stereo not drawn) | 86 | 21 | 2 |
| CN1CCN(Cc2ccc(-c3cccc(-c4nc5ccccc5[nH]4)c3)cc2)CC1.O=C(O)C(F)(F)F | 93 | 6 | 21 |
| CCc1nnc2sc(-c3cccc(NC(=O)c4ccc(C)c([N+](=O)[O-])c4)c3)nn12 | 82 | 46 | 10 |
| CC(C)NCc1ccc(-c2cccc(CN3CCC(c4ccccc4)CC3)c2)c(C(=O)NCC2CCCCC2)c1.O=C(O)C(F)(F)F | 98 | 76 | 42 |
| Cc1ccc2nc(C)cc(N/N=C/c3ccc([N+](=O)[O-])cc3)c2c1 | 100 | 15 | 10 |
| Cc1ccc(OC2CCN(c3ccc(C(=O)NC4CC4)cn3)CC2)cc1 | 87 | 75 | 11 |
| COc1cc(NC(=O)/C=C/c2cc(F)cc(F)c2F)cc(OCCN2CCC3(CC2)OCCO3)c1.O=C(O)C(=O)O | 98 | 26 | 17 |
| COc1cc(Cc2cnc(N)nc2N)cc(OCCCN2C(=O)c3ccccc3C2=O)c1OC | 96 | 0 | 0 |
| FC(F)(F)c1ccc2c(NN=Cc3cccc(Cl)c3)ccnc2c1 | 93 | 59 | 7 |
| CCOc1cc(Cl)c(C(C)NC(=O)c2cccc(OC)c2)cc1OCC (stereo not drawn) | 98 | 92 | 29 |
| CN1CCN(c2ccc(Nc3c(C(N)=O)cnc4cc(-c5ccoc5)ccc34)cc2)CC1.Cl | 100 | 99 | 14 |
